Sampled rows, rich in hits. Any-hit rate of the full collection: about 28%.
CYP2C9 activ = activators of human CYP2C9; P11712; recombinant CYP2C9, luciferin-H conversion, luminescence; stronger effect = higher value; factor 1 = untreated enzyme, 0 = blocked; activation factor at 5 µM; 96,000 compounds, 1.4% hits;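 active means activation factor of 2 or more for CYP2C9 at a 5 µM dose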;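 further: 0 = sulfaphenazole-blocked wells and 1 = vehicle-only wells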
CD11b adhes enh = CD11b/CD18-fibrinogen binding enhancement. P05107+P11215. K562 CD11b/CD18 adhesion to fibrinogen, ATPlite luminescence. activation, % at 10 µM. 93,000 compounds, 0.07% hits;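 active means 10 µM primary screen giving 50% or more activity, confirmed by 40% or more on retest at that dose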
Target sequence (P05107 whole entry, looked up, other chains not shown): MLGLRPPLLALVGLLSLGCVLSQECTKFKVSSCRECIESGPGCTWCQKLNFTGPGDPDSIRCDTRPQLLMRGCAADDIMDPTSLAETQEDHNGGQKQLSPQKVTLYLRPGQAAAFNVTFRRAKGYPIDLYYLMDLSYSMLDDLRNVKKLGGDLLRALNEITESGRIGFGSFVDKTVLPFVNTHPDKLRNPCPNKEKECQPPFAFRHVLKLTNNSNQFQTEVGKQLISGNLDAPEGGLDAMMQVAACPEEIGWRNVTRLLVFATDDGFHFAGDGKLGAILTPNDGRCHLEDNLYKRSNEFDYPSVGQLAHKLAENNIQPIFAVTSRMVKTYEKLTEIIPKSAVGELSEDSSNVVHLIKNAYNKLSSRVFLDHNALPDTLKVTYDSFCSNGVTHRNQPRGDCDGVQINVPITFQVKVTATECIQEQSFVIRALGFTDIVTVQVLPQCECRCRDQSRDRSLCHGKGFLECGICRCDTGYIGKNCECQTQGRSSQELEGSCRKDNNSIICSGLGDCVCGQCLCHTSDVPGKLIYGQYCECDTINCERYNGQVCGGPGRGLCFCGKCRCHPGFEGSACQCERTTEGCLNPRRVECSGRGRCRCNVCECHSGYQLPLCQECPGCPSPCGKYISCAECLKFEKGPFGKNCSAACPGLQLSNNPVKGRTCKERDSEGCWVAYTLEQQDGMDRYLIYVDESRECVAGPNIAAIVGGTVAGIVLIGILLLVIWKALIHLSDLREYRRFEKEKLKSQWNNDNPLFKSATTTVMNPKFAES
CYP2C9 inh = inhibitors of human CYP2C9; P11712; CYP2C9 Supersomes, luciferin-H conversion, luminescence; inhibition, % at 5 µM; 96,000 compounds, 20% hits; AID 777;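 active means blocking of liver enzyme CYP2C9 beyond about 50% at 5 µM, limit read from the data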
Mac1 fbg inh = CD11b/CD18-fibrinogen binding inhibition; P05107+P11215; K562 CD11b/CD18 adhesion to fibrinogen, ATPlite luminescence; Mn2+ added to activate the integrin; inhibition, % at 10 µM; 93,000 compounds, 0.54% hits;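 active means primary inhibition of 50% or more at 10 µM, then 40% or more on retest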
CYP2C19 inh = inhibitors of human CYP2C19; CYP2C19 Supersomes, luciferin-H EGE luminescence, 30 min; P33261; 96,000 compounds, 21% hits; AID 778; inhibition, % at 5 µM;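 active means CYP2C19 inhibition above a set limit at 5 µM in the primary screen, cut at about 50% in these data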;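 further: plate controls were negative control wells for no effect and 2.5 mM tranylcypromine positive control for full effect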
CYP2C19 act = increases human CYP2C19 enzyme activity; P33261; recombinant CYP2C19, luciferin-H EGE luminescence; stronger effect = higher value; 0 = fully inhibited enzyme, 1 = untreated enzyme; activation factor at 5 µM; 96,000 tested, under 10 active; AID 1025;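 active means activation factor of at least 2 at 5 µM in the primary screen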;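 further: 0 = wells with 2.5 mM tranylcypromine and 1 = vehicle-only wells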
* = called active by the depositor; . = no result given.

SMILES	CYP2C9 activ	CD11b adhes enh	CYP2C9 inh	Mac1 fbg inh	CYP2C19 inh	CYP2C19 act
COc1ccc(-c2nn3c(-c4ccccc4)nnc3s2)cc1	0.3	5	70*	10	74*	0.3
CCn1c(=O)cc(OCC(=O)Nc2ccc(C)cn2)c2ccccc21	0.7	-3	25	12	17	0.8
COc1ccc(OC)c(NC(=O)c2cc(-c3cc(Cl)ccc3O)n[nH]2)c1	2.4*	-1	-143	-9	3	1
Cn1c(N)c(C(=O)c2ccc(C#N)cc2)c(=O)n(C)c1=O	.	4	.	1	.	.
Nc1cc(OC(=O)c2cccs2)nn1S(=O)(=O)c1ccccc1	0.6	-4	40	-2	13	0.9
COc1ccc(N2CCN(CCCn3c(=S)[nH]c4ncccc4c3=O)CC2)cc1	0.9	3	7	62*	12	0.9
CC(C)(C)n1nnnc1C(c1ccc(F)cc1)N(Cc1ccc(F)cc1)Cc1ccco1 (centres undefined)	0.3	-1	65*	-35	37	0.6
CC(=O)Nc1ccc(C(=O)Nc2ccc(S(=O)(=O)N3CCCC3)cc2)cc1	1.2	2	-20	-1	3	1
N=c1ccn(Cc2ccc(Cl)cc2Cl)cc1	0.9	-3	11	11	0	1
CC(NCc1ccco1)C(=O)N1CCc2ccccc2C1 (centres undefined)	0.9	1	10	-34	50	0.5
COC(=O)C1=CNC=C(C(=O)OC)C1c1ccc(Cl)cc1	0.3	10	75*	-26	75*	0.3
O=C(Nc1ccc2c(c1)OCCO2)c1ccc(S(=O)(=O)N2CCCCC2)cc1	0.3	2	70*	8	29	0.7
COc1ccc(C(=O)Nn2c(SCC(=O)NC3CCCCC3)nc3ccccc3c2=O)cc1	0.7	2	31	-30	14	0.9
CC(=O)c1cccc(NC(=O)C2CCN(S(=O)(=O)c3ccccc3)CC2)c1	0.9	-4	8	-7	68*	0.3
CCc1nnc(NC2=NCCC2)s1	1.1	-3	-15	-6	2	1
CO/N=C/c1ccc(Oc2ccc(C)cc2)nc1	1.3	.	-26	.	32	0.7
c1ccc(C2=Nn3c(nnc3-c3cc(-c4ccccc4)n[nH]3)SC2)cc1	1.2	6	-16	5	-15	1.1
CC(=O)c1c(C)[nH]c(C(=O)OCC(=O)N2CCN(S(=O)(=O)c3ccc(C)cc3C)CC2)c1C	0.5	-2	50*	10	61*	0.4
Cn1c(=O)n(CCc2ccccc2)c(=O)c2c1nc1n2CCCN1CCc1ccccc1	0.1	3	93*	-7	92*	0.1
Cc1csc(-c2cnn(-c3ccccc3)c2NC(=O)c2ccc(C(F)(F)F)cc2)n1	0.9	2	14	-20	19	0.8
Cc1ccc(-c2cc(C(=O)Nc3ccc4c(c3)OCCO4)c3ccccc3n2)cc1	0.2	-1	76*	5	23	0.8
CNc1nc(NC)nc(-n2c(C(F)(F)F)nc3ccccc32)n1	0.4	-4	64*	-19	38	0.6
O=C(CN1CCN(C(=O)c2ccco2)CC1)Nc1ccccc1-c1ccccc1	0.2	0	80*	2	76*	0.2
CCOC(=O)c1cnc2c(OC)cccc2c1N1CCN(c2ccccc2OC)CC1	0.5	-2	46	17	7	0.9
CCOc1cc2[nH]c(=O)n(CCC(=O)N3CCN(c4ccccc4OC)CC3)c(=O)c2cc1OCC	0.3	0	67*	-12	20	0.8
SMILES	CYP2C9 activ	CD11b adhes enh	CYP2C9 inh	Mac1 fbg inh	CYP2C19 inh	CYP2C19 act
COc1cc(NS(=O)(=O)c2ccc(F)cc2)c(C(=O)O)cc1OC	0.4	-3	56*	3	4	1
CN1CCN(C(=O)c2cc3sccc3n2CC(=O)c2ccccc2)CC1	1.1	-1	-6	7	16	0.8
CC1CCN(S(=O)(=O)c2cc(Br)cc(C(=O)NC3=NCCS3)c2)CC1	0.6	-4	45	-4	68*	0.3
COc1ccc(C(=O)NC(=S)Nc2nc(C)c(C(=O)N(C)C)s2)cc1	0.4	-3	63*	14	-2	1
O=C(O)CCCCCNC(=O)Nc1ccc2c(c1)OCCO2	0.9	-3	14	11	7	0.9
C=CCSc1nc(NC)c2sccc2n1	2.5*	.	-148	.	22	0.8
COCCn1nnnc1CN1CCC(O)(c2cccc(C(F)(F)F)c2)CC1	0.9	-1	5	-8	32	0.7
CCN1CCc2c(C#N)c(N3CCOCC3)nc(NCCO)c2C1	1	-1	2	-2	-3	1
Cc1ccccc1N1CCN(Cc2c[nH]c3ccccc23)CC1	0.8	-4	20	-39	56*	0.4
CC1(C)NC(=O)N(CC(O)COc2cccc(F)c2)C1=O (centres undefined)	0.6	4	45	5	69*	0.3
O=C(CC1Sc2ccccc2NC1=O)OC(C(=O)NCCc1ccccc1)c1cccnc1 (centres undefined)	0.7	.	30	.	55*	0.4
C=CCNC(=O)c1onc(CSc2cccc3ccccc23)c1C(=O)O	0.1	.	94*	.	59*	0.4
O=C(Nc1ccc(F)cc1)c1ccccc1	1.1	-2	-7	-17	6	0.9
Cc1cc(C(=O)CSc2nnc(-c3ccco3)o2)c(C)n1-c1ccc2c(c1)OCCO2	0.5	4	47	87*	13	0.9
Cc1ccc2c(c1)nnn2C1CCN(CC(=O)NCCc2nc3ccccc3[nH]2)CC1	0.8	0	24	-7	22	0.8
O=C(COc1ccc(Cl)cc1Cl)NCCCn1ccnc1	0	4	97*	-10	100*	0
O=S(=O)(NCCO)c1cccc2cccnc12	0.6	5	36	-9	20	0.8
CCOc1ccc(N2CC(C(=O)OCC(=O)NCc3ccccc3)CC2=O)cc1 (centres undefined)	0.6	.	39	.	16	0.8
Cc1cc(=O)[nH]c2c1c(C)nn2C1CCOC(C)(C)C1 (centres undefined)	1.1	.	-7	.	-6	1.1
COC(=O)c1cc2oc3ccccc3c2n1Cc1ccccn1	0.5	-2	51*	-30	73*	0.3
Cc1nn(CCC#N)c(NC(=O)c2ccc(Cl)cc2Cl)c1P(=O)(Nc1ccc([N+](=O)[O-])cc1)N1CCOCC1 (centres undefined)	0.9	2	11	-3	-6	1.1
O=C(c1cnn2ccccc12)N(Cc1ccco1)C1CCCC1	0.5	4	47	-3	60*	0.4
COC(=O)c1sc2ncn(-n3c(C)ccc3C)c(=O)c2c1C	0.9	1	14	-9	13	0.9
CCNC(=O)N1C(=O)C2(OCCO2)c2ccccc21	1	-6	2	-2	3	1
Cc1ccc(-c2noc(CCC(=O)NCCCN3CCN(c4cccc(Cl)c4)CC3)n2)cc1	0.3	-1	74*	2	38	0.6

From PubChem
